ELG1 repair inh: inhibitors of ELG1-dependent DNA repair in HEK293T cells | HEK293T ELG1-luciferase reporter, luminescence, 16 h; DNA damage induced by 5-fluorouridine | Potency, µM (doses to about 46.1 µM), actives largely listed as inhibitors | actives 2.3% (n = 330,000); further: nearly all actives have a fitted effect of over 55% in size
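Cells (2,000 per well) received 5-fluorouridine plus test compound or DMSO and were incubated 16 hr at 37 °C, 5% CO2. Luciferase activity was read by luminescence 30 min after ONE-Glo addition; signal suppression marked inhibition of damage-induced ELG1 function.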
FLuc modulator: inhibits or activates purified firefly luciferase, miR-21 counter-screen | AID 588342 | actives 6.9% (n = 360,000) | P08659 | Potency, µM (doses to about 57.5 µM), actives largely listed as inhibitors | purified FLuc, Km substrates, luminescence inhibition; further: nearly all actives have a fitted effect of over 55% in size
Target sequence (P08659 whole entry, looked up): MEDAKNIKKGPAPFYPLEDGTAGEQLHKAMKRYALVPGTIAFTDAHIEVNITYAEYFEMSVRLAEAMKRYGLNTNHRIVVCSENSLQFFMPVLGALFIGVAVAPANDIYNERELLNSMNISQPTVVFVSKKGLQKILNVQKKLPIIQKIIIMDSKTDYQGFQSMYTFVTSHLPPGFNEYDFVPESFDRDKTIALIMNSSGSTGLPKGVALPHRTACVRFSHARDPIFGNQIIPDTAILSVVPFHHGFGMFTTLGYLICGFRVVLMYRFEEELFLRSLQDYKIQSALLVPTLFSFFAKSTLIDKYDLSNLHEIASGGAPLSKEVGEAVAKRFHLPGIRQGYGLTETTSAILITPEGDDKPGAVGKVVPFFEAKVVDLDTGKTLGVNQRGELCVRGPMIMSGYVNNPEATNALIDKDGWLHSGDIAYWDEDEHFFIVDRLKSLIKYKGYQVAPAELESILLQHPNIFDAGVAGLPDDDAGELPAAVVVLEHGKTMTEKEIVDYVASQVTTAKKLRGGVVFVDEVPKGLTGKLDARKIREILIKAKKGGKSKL
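Biochemical qHTS of compounds, final roughly 60 µM downward over six points, against 10 nM purified firefly luciferase using Km concentrations of substrates (10 uM D-luciferin, 10 uM ATP) in Tris acetate pH 7.5 buffer; luminescence output.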
NPC1 promoter act: activates the NPC1 promoter. Huh7 NPC1 promoter luciferase reporter, 24 h. Potency, µM (highest dose often 9.22 µM), most hits filed as activators. actives 2.4% (n = 320,000). AID 485313; further: nearly all actives have a fitted effect of over 60% in size
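Cells: Huh7 expressing luciferase under the NPC1 promoter, 1500/well. Seeded 2 h, compound added, incubated 24 h at 37 °C. Luciferase reagent, 10 min ambient, then luminescence.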
Rab9 prom act: activators of Rab9 promoter; Huh7 Rab9 promoter-luciferase reporter, luminescence, 24 h; Potency, µM (series often up to 9.22 µM), usual class: activators; actives 2.8% (n = 320,000); further: nearly all actives have a fitted effect of over 60% in size
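Steps: seed 1500 Huh7 Rab9-luc cells per well, rest 2 h at 37 °C; add compound in DMSO; incubate 24 h; add luciferase reagent, 10 min ambient; read luminescence.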
ELG1 genotox: genotoxicity induction in ELG1-luciferase HEK293T cells. HEK293T ELG1-luciferase reporter, luminescence, 16 h. Potency, µM (titrated, usually from 46 µM), hits mostly activators. actives 1.3% (n = 330,000); further: nearly all actives have a fitted effect of over 60% in size
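Cells (2,000/well) expressing the ELG1-luciferase fusion are dosed by pin tool and kept 16 hr at 37 °C, 5% CO2. Signal comes from ONE-Glo luciferase reagent after 30 min at room temperature.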
SMN2 splice enh: enhancers of SMN2 splice variant expression; HEK293 SMN2-luciferase splicing reporter, luminescence, 30-36 h; Potency, µM (top dose mostly 46.1 µM), usual class: activators; actives 2.8% (n = 210,000); AID 1458; further: nearly all actives have a fitted effect of over 55% in size
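HEK293 cells carry an SMN2 minigene-luciferase reporter in which exon 7 inclusion puts luciferase in frame. Cells were seeded at 2000 cells/well, attached for 10-12 hours, then exposed to compounds for 30-36 hours at 37C before ONE-Glo luminescence.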
Hits are given with their value. An excerpt weighted towards active compounds, which were near 9.3% of everything screened. The call rests on the fitted dose curve; in most records, active means well fitted curve in the direction sought with a large enough effect; inconclusive means small, poorly fitted or top-dose-only effect, or another doubt; inactive means no such curve, though single readings can be large; an effect the other way counts as inactive or inconclusive.

What do the screens show for `N#Cc1c(/N=C/c2cccs2)sc2c1CCC2`?
ELG1 repair inh: inconclusive; FLuc modulator: 1.5µM; NPC1 promoter act: 3.2µM; Rab9 prom act: 2µM; ELG1 genotox: 7.1µM; SMN2 splice enh: 18µM

What do the screens show for `Cc1ccc(-c2cnn3c(N4CCOCC4)cc(C)nc23)cc1`?
ELG1 repair inh: inconclusive; FLuc modulator: 0.48µM; NPC1 promoter act: inactive; Rab9 prom act: inactive; ELG1 genotox: inconclusive

How did Cc1ccc(C)n1-c1ccc(N2CCOCC2)nc1 do in these assays?
ELG1 repair inh: inactive; FLuc modulator: inactive; NPC1 promoter act: inactive; Rab9 prom act: inactive; ELG1 genotox: inconclusive; SMN2 splice enh: 14µM

What do the screens show for `COc1ccc(-c2cc3cc(OC)c(OC)cc3cn2)cc1`?
ELG1 repair inh: inconclusive; ELG1 genotox: inactive

Results for O=C(c1cccc(S(=O)(=O)NCc2ccc3c(c2)OCO3)c1)N1CCCC1 ?
ELG1 repair inh: inactive; FLuc modulator: inactive; NPC1 promoter act: inactive; Rab9 prom act: inactive; ELG1 genotox: inactive

Results for O=C(CN1N=C(c2ccccc2)CCC1=O)NCc1ccc(F)cc1Cl ?
FLuc modulator: inactive

Results for CC(=O)Nc1ccc(/C=C/c2nc3ccccc3o2)cc1 ?
ELG1 repair inh: inconclusive; FLuc modulator: 4.8µM; NPC1 promoter act: 2.2µM; Rab9 prom act: 0.45µM; ELG1 genotox: inconclusive

Results for Cc1cc(C)cc(OCC(=O)OCC(=O)NC2CCCCCC2)c1 ?
ELG1 repair inh: inconclusive; FLuc modulator: inactive; NPC1 promoter act: inactive; Rab9 prom act: inactive; ELG1 genotox: inactive

How did O=C(Nc1cnccn1)Nc1ccc(Cl)cc1Cl do in these assays?
ELG1 repair inh: inconclusive; FLuc modulator: inactive; NPC1 promoter act: inactive; Rab9 prom act: inconclusive; ELG1 genotox: inactive

What do the screens show for `Cc1nc(N2CCC(C)CC2)c2c(C)c(C(=O)Nc3ccccc3C(F)(F)F)sc2n1`?
ELG1 repair inh: 14.6µM; FLuc modulator: inactive; NPC1 promoter act: inactive; Rab9 prom act: inactive; ELG1 genotox: inactive; SMN2 splice enh: inactive

How did Cc1ccc(NC(=O)C(Cc2c[nH]c3ccccc23)NC(=O)OCC(C)C)cc1 (configuration not stated) do in these assays?
FLuc modulator: inactive; SMN2 splice enh: inconclusive

How did N#Cc1ccc(NC(=O)c2cc(-c3cccc(Cl)c3)on2)cc1 do in these assays?
FLuc modulator: inactive; SMN2 splice enh: inactive

What do the screens show for `COc1ccc(-c2ccc3c(N)c(C(=O)NC(C)C)sc3n2)cc1OC`?
ELG1 repair inh: inactive; FLuc modulator: 17µM; NPC1 promoter act: inactive; Rab9 prom act: inactive; ELG1 genotox: inactive

Results for O=C(COc1coc(CN2CCc3ccccc32)cc1=O)Nc1cccc(F)c1 ?
ELG1 repair inh: inactive; FLuc modulator: inactive; NPC1 promoter act: inactive; Rab9 prom act: inactive; ELG1 genotox: inactive

Results for O=C(COc1ccccc1N1C(=O)c2ccccc2C1=O)c1ccc(Cl)cc1 ?
ELG1 repair inh: inconclusive; FLuc modulator: inactive; NPC1 promoter act: inactive; Rab9 prom act: inactive; ELG1 genotox: 18µM; SMN2 splice enh: inactive

What do the screens show for `CC(=O)N1c2ccc(Cl)cc2C2C=CCC2C1c1cccc2ccccc12` (configuration not stated)?
ELG1 repair inh: 23.1µM; FLuc modulator: inactive; NPC1 promoter act: inactive; Rab9 prom act: inactive; ELG1 genotox: inactive; SMN2 splice enh: inconclusive

How did O=C(CCCC(=O)OCC(=O)c1ccc(Cl)cc1Cl)Nc1cc(C(F)(F)F)ccc1Cl do in these assays?
ELG1 repair inh: inactive; FLuc modulator: 3.8µM; NPC1 promoter act: inactive; Rab9 prom act: inactive; ELG1 genotox: inactive; SMN2 splice enh: inactive

Results for Oc1ccccc1/C=N/NC(=S)NC1CC2C=CC1C2 (configuration not stated) ?
ELG1 repair inh: inconclusive; FLuc modulator: 13.5µM; NPC1 promoter act: inconclusive; Rab9 prom act: inconclusive; ELG1 genotox: inconclusive

Results for COc1cc(C(=O)OCc2nc3ccsc3c(=O)[nH]2)c([N+](=O)[O-])cc1OC ?
ELG1 repair inh: inactive; FLuc modulator: inactive; NPC1 promoter act: inactive; Rab9 prom act: inactive; ELG1 genotox: inactive

How did COc1ccccc1/C=N/NC(=O)c1ccc2c(c1)OCO2 do in these assays?
ELG1 repair inh: inconclusive; FLuc modulator: 6.7µM; NPC1 promoter act: inactive; Rab9 prom act: inactive; ELG1 genotox: inactive

Results for Fc1ccc(NC(=S)Nc2nccs2)cc1 ?
ELG1 repair inh: inconclusive; FLuc modulator: 21µM; NPC1 promoter act: inconclusive; Rab9 prom act: 3.5µM; ELG1 genotox: inactive; SMN2 splice enh: inconclusive

What do the screens show for `CSc1ccc(/C=C2\C(=N)N3N=C(CC(=O)N4CCOCC4)SC3=NC2=O)cc1`?
ELG1 repair inh: inactive; FLuc modulator: inconclusive; NPC1 promoter act: inactive; Rab9 prom act: inactive; ELG1 genotox: inactive

How did O=C(CN1CCN(CC(=O)Nc2ccccc2Cl)CC1)Nc1ccc2c(c1)OCCO2 do in these assays?
ELG1 repair inh: inconclusive; FLuc modulator: inactive; NPC1 promoter act: inactive; Rab9 prom act: inactive; ELG1 genotox: inactive; SMN2 splice enh: inactive

What do the screens show for `COc1cc(/C=C(\C#N)c2ccccn2)ccc1OCc1ccccc1`?
ELG1 repair inh: inconclusive; FLuc modulator: inconclusive; NPC1 promoter act: inactive; Rab9 prom act: inactive; ELG1 genotox: inactive; SMN2 splice enh: inactive

What do the screens show for `COc1ccccc1Nc1nc(-c2sc(NC(=O)c3ccccc3)nc2C)cs1`?
ELG1 repair inh: inactive; FLuc modulator: 21µM; NPC1 promoter act: inactive; Rab9 prom act: inactive; ELG1 genotox: inactive; SMN2 splice enh: inactive

Results for COc1cc(C)c(NC(=O)c2cccc(S(=O)(=O)N3CCCC3)c2)cc1OC ?
ELG1 repair inh: inactive; ELG1 genotox: inactive

How did CN(C)c1ccc(/C=N\Nc2ccccn2)cc1 do in these assays?
ELG1 repair inh: inconclusive; FLuc modulator: 0.953µM; NPC1 promoter act: 0.891µM; Rab9 prom act: 0.631µM; ELG1 genotox: 5.17µM

How did Nc1nc2ccccc2n1/N=C/c1ccc(Br)cc1 do in these assays?
ELG1 repair inh: inconclusive; FLuc modulator: inconclusive; NPC1 promoter act: inconclusive; Rab9 prom act: inconclusive; ELG1 genotox: 16.4µM; SMN2 splice enh: 35.5µM

Results for Clc1ccc(-n2nnnc2-c2cnc(-c3ccncc3)nc2-c2cccs2)cc1 ?
ELG1 repair inh: inconclusive; FLuc modulator: inactive; NPC1 promoter act: inactive; Rab9 prom act: inactive; ELG1 genotox: inactive; SMN2 splice enh: inactive

What do the screens show for `O=C(O/N=C1\CCCc2ccccc21)c1cccs1`?
ELG1 repair inh: inactive; FLuc modulator: 1.3µM; NPC1 promoter act: inactive; Rab9 prom act: inactive; ELG1 genotox: inactive; SMN2 splice enh: inactive

Source: PubChem (National Center for Advancing Translational Sciences (NCATS))
